NPR2 activator – GC-B (human) receptor activation; P20594; HEK293-GC-B cells, CNP EC30, cGMP TR-FRET; 0% at EC30 CNP, 100% saturating CNP; activation, % at 10 µM; 370,000 compounds, 0.11% hits; AID 1920062;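 active means activation at 10 µM reaching about 35% in either raw or pattern-adjusted values, limit read from the data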
ADAM10 inh – inhibitors of human ADAM10. O14672. recombinant ADAM10, EDANS/DABCYL FRET peptide cleavage, 3 h. inhibition, % at 7 µM. 370,000 compounds, 0.62% hits. AID 720582;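 active means inhibition above a per-campaign cutoff equal to the mean of compounds falling between control-based bounds plus 3 SD, cut at about 20% in these data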;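 further: 0% = DMSO wells while the 100% control is not disclosed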
FAS-TE inh – blocks the thioesterase domain of human fatty acid synthase. P49327. recombinant FAS-TE, OMFH fluorogenic substrate, fluorescence endpoint. inhibition, % at 15 µM. 360,000 compounds, 0.67% hits. AID 602261;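 active means compounds whose normalised, plate-corrected inhibition of enzyme fluorescence in the single-dose primary screen is 50% or more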;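 further: 0% = DMSO with enzyme and 100% = substrate without enzyme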
GC-A act – GC-A (human) enzyme activation | HEK293 GC-A cells, cGMP TR-FRET, EC30 ANP; 0% at EC30 ANP, 100% saturating ANP | activation, % at 10 µM | P16066 | AID 1671463 | 370,000 compounds, 0.14% hits; in the data active means activation above about 40%
ADAM17 inh – ADAM17 inhibition, QFRET primary screen; 370,000 compounds, 0.83% hits; inhibition, % at 6.95 µM; P78536; AID 720648; recombinant ADAM17, EDANS/DABCYL FRET peptide cleavage;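 active means inhibition above the mean of compounds lying between control limits plus 3 SD, set per campaign, cut at about 8.5% in these data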;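 further: 0% = DMSO-only wells as the low control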
Target sequence (P78536 215-824 limits assumed): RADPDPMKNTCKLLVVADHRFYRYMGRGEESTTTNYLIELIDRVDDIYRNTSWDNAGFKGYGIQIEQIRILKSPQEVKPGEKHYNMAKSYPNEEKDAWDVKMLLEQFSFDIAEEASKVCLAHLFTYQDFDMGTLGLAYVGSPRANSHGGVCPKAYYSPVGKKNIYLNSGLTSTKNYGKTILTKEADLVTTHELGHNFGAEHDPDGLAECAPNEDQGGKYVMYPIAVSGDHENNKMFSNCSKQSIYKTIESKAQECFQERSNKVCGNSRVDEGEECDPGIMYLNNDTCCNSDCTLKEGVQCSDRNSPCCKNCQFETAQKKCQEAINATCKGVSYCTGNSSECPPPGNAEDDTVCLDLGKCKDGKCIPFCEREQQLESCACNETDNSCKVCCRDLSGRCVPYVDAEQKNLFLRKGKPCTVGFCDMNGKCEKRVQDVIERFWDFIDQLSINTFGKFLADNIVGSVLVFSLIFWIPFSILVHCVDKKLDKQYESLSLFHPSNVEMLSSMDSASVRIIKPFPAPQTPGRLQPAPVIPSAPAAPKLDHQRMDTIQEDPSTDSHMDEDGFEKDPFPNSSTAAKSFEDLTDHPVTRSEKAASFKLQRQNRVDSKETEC
ADAM10 confirm – human ADAM10 inhibition, confirmation. shares compounds with ADAM10 inh. 2,100 compounds, 1% hits. AID 743208. ADAM10 QFRET peptide cleavage, EDANS fluorescence. inhibition, % at 6.95 µM;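 active means inhibition above about 20% chosen separately for each screening run, limit read from the data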;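 further: 0% = DMSO wells and 100% = marimastat wells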
ADAM17 counter – ADAM17 inhibition, counter-screen for ADAM10 exosite hits | ADAM17 QFRET peptide cleavage, EDANS fluorescence | shares compounds with ADAM10 inh | 2,100 compounds, 0.5% hits | inhibition, % at 6.95 µM;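 active means mean triplicate inhibition above the solvent-only control wells' mean plus 3 SD, cut at about 12% in these data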;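 further: 0% = DMSO wells and 100% = marimastat wells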
ADAM10 counter – ADAM10 inhibition, counter-screen for ADAM17 exosite hits | recombinant ADAM10, EDANS/DABCYL FRET peptide cleavage, 3 h | shares compounds with ADAM17 inh | 2,900 compounds, 47% hits | inhibition, % at 6.95 µM;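 active means mean inhibition over the triplicate runs exceeds the activity threshold set in the earlier primary screen, cut at about 20% in these data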;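 further: 0% = DMSO wells and 100% = marimastat wells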
ADAM17 confirm – confirmation of inhibitors of human ADAM17; shares compounds with ADAM17 inh; recombinant ADAM17, EDANS/DABCYL QFRET peptide cleavage; inhibition, % at 6.95 µM; 2,900 compounds, 65% hits;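 active means mean inhibition across replicates above the hit cutoff set in the primary screen, cut at about 8.5% in these data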;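 further: 0% = DMSO wells and 100% = marimastat wells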
Starred values were filed as active, the others as inactive; ! = repeats disagree. Shown are actives, neighbours in structure and some others; about 2% of the full set was active somewhere.

Results for CC(C)(C)C(=O)Nc1ccc(C(=O)N/N=C/c2ccccc2OC(=O)c2ccccc2)cc1 ?
NPR2 activator: -0.6; ADAM10 inh: 4.8; FAS-TE inh: 29.4; GC-A act: -0.5; ADAM17 inh: 1.5

Results for O=C(Nc1ccccc1)OC1CCC2CC1CCC2OC(=O)Nc1ccccc1 (centres undefined) ?
NPR2 activator: -10.2; ADAM10 inh: 23.6*; FAS-TE inh: 15.7; GC-A act: -1.6; ADAM17 inh: 11.5*; ADAM10 confirm: 9.0; ADAM17 counter: 3.3; ADAM10 counter: 38.4*; ADAM17 confirm: 18.4*

What do the screens show for `CCCCCC(=O)N1C[C@H](n2cc(-c3ccc(F)cc3)nn2)[C@@H](O)C[C@@H]1c1ccc(Cl)cc1`?
NPR2 activator: -3.4; ADAM10 inh: 30.9*; FAS-TE inh: 18.4; GC-A act: -5.4; ADAM17 inh: 12.8*; ADAM10 confirm: 7.0; ADAM17 counter: 1.9; ADAM10 counter: 26.1*; ADAM17 confirm: 13.2*

Results for CC(C)NC(=O)Cn1c(-c2cncs2)nc2ccccc21 ?
NPR2 activator: -1.9; ADAM10 inh: -3.0; GC-A act: 1.4; ADAM17 inh: -0.9

How did COc1ccc(-n2c(SCC(=O)Nc3cc(C)c(NC(=O)c4ccccc4)cc3OC)nnc2-c2ccco2)cc1 do in these assays?
NPR2 activator: -7.2; ADAM10 inh: 24.0*; GC-A act: -1.0; ADAM17 inh: 11.8*; ADAM10 confirm: 5.2; ADAM17 counter: 4.9; ADAM10 counter: 18.6; ADAM17 confirm: 8.7*

What do the screens show for `Cn1cc([N+](=O)[O-])c(C(=O)N/N=C/c2ccc([N+](=O)[O-])cc2)n1`?
NPR2 activator: 5.2; ADAM10 inh: 6.0; FAS-TE inh: 2.9; GC-A act: 0.8; ADAM17 inh: 5.3

What do the screens show for `Cc1cccc2cc(CN(Cc3ccco3)C(=O)Nc3cccc(C#N)c3)c(Cl)nc12`?
NPR2 activator: -2.1; ADAM10 inh: 28.8*; FAS-TE inh: 34.1; GC-A act: 0.5; ADAM17 inh: 9.9*; ADAM10 confirm: 11.5; ADAM17 counter: 3.2; ADAM10 counter: 42.0*; ADAM17 confirm: 23.1*

How did CCOC(=O)C1=CCN(S(=O)(=O)c2ccccc2Cl)C1c1ccc(Cl)c(Cl)c1 (centres undefined) do in these assays?
NPR2 activator: -9.2; ADAM10 inh: 20.7*; FAS-TE inh: 20.8; GC-A act: -9.3; ADAM17 inh: 15.1*; ADAM10 confirm: 5.9; ADAM17 counter: 1.6; ADAM10 counter: 8.0; ADAM17 confirm: 3.7

What do the screens show for `CCOc1ccccc1NC1=CC(=O)CC(c2ccccc2)C1` (centres undefined)?
NPR2 activator: -12.8; ADAM10 inh: 21.7*; FAS-TE inh: -6.2; GC-A act: -2.1; ADAM17 inh: 10.2*; ADAM10 confirm: 0.7; ADAM17 counter: 0.0; ADAM10 counter: -4.3; ADAM17 confirm: -1.1

Results for Cc1ccc(CN(C(=O)Cn2nnc3ccccc32)C(C(=O)NCc2ccco2)c2ccc(C)o2)cc1 (centres undefined) ?
NPR2 activator: -20.3; ADAM10 inh: -11.6; FAS-TE inh: 21.9; GC-A act: -19.4; ADAM17 inh: -4.8

Results for CCOC(=O)c1ccc(NC(=O)CSc2nnc(-c3cc(-c4ccccc4)n[nH]3)n2N)cc1 ?
NPR2 activator: -8.4; ADAM10 inh: -7.3; GC-A act: -1.6; ADAM17 inh: 2.9

Results for C=CCNC(=O)COC(=O)c1ccc(Cl)c(S(=O)(=O)N(Cc2ccccc2)c2ccccc2)c1 ?
NPR2 activator: 0.2; ADAM10 inh: 21.9*; FAS-TE inh: 23.0; GC-A act: -3.6; ADAM17 inh: 11.6*; ADAM10 confirm: 2.4; ADAM17 counter: 1.7; ADAM10 counter: 29.4*; ADAM17 confirm: 19.9*

What do the screens show for `CCOC(=O)[C@H]1[C@H]2COc3ccc(Cl)cc3[C@@H]2N2C(=O)c3cc(OC)ccc3NC(=O)[C@@]12C`?
NPR2 activator: -4.7; ADAM10 inh: 3.6; FAS-TE inh: 22.2; GC-A act: -5.8; ADAM17 inh: 4.6

How did CC(C)(C)OC(=O)[C@H](Cc1ccccc1)NC(=O)c1nc[nH]c1C(=O)NC1CCN(C(=O)OC(C)(C)C)CC1 do in these assays?
NPR2 activator: 11.6; ADAM10 inh: 23.7*; FAS-TE inh: 28.6; GC-A act: 0.3; ADAM17 inh: 10.5*; ADAM10 confirm: 4.7; ADAM17 counter: 0.8; ADAM10 counter: 49.9*; ADAM17 confirm: 22.6*

How did C[C@@]12C(=O)N(c3cccc(F)c3)C(=O)N1[C@@H]1c3ccccc3OC[C@@H]1[C@H]2c1ccccc1 do in these assays?
NPR2 activator: 2.8; ADAM10 inh: 23.4*; FAS-TE inh: 28.3; GC-A act: -1.1; ADAM17 inh: 11.5*; ADAM10 confirm: 5.0; ADAM17 counter: 1.7; ADAM10 counter: 5.2; ADAM17 confirm: 6.9

What do the screens show for `NC(=O)NC(=O)COC(=O)c1ccc(Cl)c(S(=O)(=O)N(Cc2ccccc2)c2ccc(Cl)cc2)c1`?
NPR2 activator: -0.4; ADAM10 inh: 14.2; FAS-TE inh: 35.1; GC-A act: -14.3; ADAM17 inh: 3.5

Results for O=C1OCCN1C(=O)[C@H]1[C@H](c2ccc(F)cc2)C(c2ccccc2)=NN1c1ccccc1 ?
NPR2 activator: -8.0; ADAM10 inh: -216.3; FAS-TE inh: 30.9; GC-A act: -4.3; ADAM17 inh: -57.4

What do the screens show for `O=C(NCc1ccc(C(=O)NCC2CCCO2)cc1)c1cccc(Br)c1` (centres undefined)?
NPR2 activator: 5.3; ADAM10 inh: -12.1; GC-A act: -2.9; ADAM17 inh: -3.4

Results for C[N+]1=C(N)N[C@@]2(C=C3CCCCC3n3c(=O)n(-c4ccccc4)c(=O)n32)C1 (some centres undefined) ?
NPR2 activator: -2.4; ADAM10 inh: -9.6; GC-A act: 2.1; ADAM17 inh: -1.4

What do the screens show for `CCCCC[C@@H](C)N1C[C@H](COCc2ccccc2)Oc2cc(N3CCC[C@H]3CO)ccc2S1(=O)=O`?
NPR2 activator: 0.1; ADAM10 inh: -2.0; FAS-TE inh: 3.3; GC-A act: -5.2; ADAM17 inh: -1.4

What do the screens show for `O=C1[C@H]2[C@@H](c3ccc(F)cc3)N3C(=O)N(c4cccc(F)c4)C(=O)[C@@]3(Cc3ccccc3)[C@H]2C(=O)N1C1CCCCC1`?
NPR2 activator: -14.1; ADAM10 inh: 3.1; FAS-TE inh: 45.5; GC-A act: -12.4; ADAM17 inh: 2.7

Assay outcomes from PubChem BioAssay.
